The full list was thinned out, with hits kept by preference.
NPSR antagonist: qHTS Assay for Antagonists of the Neuropeptide S Receptor: cAMP Signal Transduction. Q6W5P4. CHO-NPSR cells, cAMP TR-FRET, antagonist mode. Potency, µM (series often up to 38.3 µM), for the others: top-dose activity change, negative = inhibition, actives largely listed as inhibitors. 220,000 compounds, 1% hits. AID 1461, 2008; also: potency is read from the fitted curve at half-maximal effect; % is scaled to controls: 0 for no effect and ±100 for the full control effect; nearly all actives have a fitted effect of over 50% in size
RXFP1 ag: qHTS Assay for Agonists of the Relaxin Receptor RXFP1 | Potency, µM (titrated, usually from 57.5 µM), for inactives: top-dose activation, most hits filed as activators | AID 2676, 2010 | HEK293T-RXFP1 cAMP TR-FRET, 30 min; response scale: percent of porcine relaxin response, buffer zero | 370,000 compounds, 0.3% hits; also: potency is read from the fitted curve at half-maximal effect; % is scaled to controls: 0 for no effect and ±100 for the full control effect; nearly all actives have a fitted effect of over 60% in size
Target sequence (Q9HBX9 whole entry, looked up): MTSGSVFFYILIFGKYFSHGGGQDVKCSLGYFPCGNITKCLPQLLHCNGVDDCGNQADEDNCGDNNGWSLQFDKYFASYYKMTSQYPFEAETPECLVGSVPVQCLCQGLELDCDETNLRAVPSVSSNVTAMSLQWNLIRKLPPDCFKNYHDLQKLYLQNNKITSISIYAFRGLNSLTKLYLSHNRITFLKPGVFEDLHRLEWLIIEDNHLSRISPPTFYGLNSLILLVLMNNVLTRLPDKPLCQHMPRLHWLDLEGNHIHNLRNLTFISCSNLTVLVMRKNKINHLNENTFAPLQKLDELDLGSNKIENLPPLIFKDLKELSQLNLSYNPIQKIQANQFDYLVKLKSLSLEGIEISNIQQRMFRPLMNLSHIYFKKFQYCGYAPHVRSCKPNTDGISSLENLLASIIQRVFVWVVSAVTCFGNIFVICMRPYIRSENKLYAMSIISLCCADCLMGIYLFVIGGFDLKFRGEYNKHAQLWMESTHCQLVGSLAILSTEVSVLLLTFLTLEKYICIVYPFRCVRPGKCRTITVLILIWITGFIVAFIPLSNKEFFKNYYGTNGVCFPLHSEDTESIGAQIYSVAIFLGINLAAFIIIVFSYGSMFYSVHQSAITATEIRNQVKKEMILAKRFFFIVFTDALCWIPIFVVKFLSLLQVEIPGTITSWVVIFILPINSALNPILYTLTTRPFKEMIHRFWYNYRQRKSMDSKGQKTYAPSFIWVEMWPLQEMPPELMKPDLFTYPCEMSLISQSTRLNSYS
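cAMP rise read by TR-FRET after 30 min, 37C compound exposure (up to 58 uM) in RXFP1-transfected HEK293 cells with Ro 20174 present. EC50 from Hill-equation fits, with 29 nM porcine relaxin as 100% and buffer as basal.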
GLP1R cytotox: qHTS of GLP-1 Receptor Inverse Agonists: Cytotox Screen. HEK293 cAMP-luciferase reporter cells, luminescence, 24 h. Potency, µM (top dose mostly 38.3 µM), for inactives: at the highest dose activity change, negative = inhibition, most hits filed as inhibitors. 410,000 compounds, 0.13% hits. AID 624418, 2012;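 also: loss of luciferase light is scored as toxicity; potency is read from the fitted curve at half-maximal effect; % is scaled to controls: 0 for no effect and ±100 for the full control effect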
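A 23 nL compound transfer followed 12 hours of cell culture at 37 deg C; exposure then lasted 24 hr. Luciferase assay detection reagent was dispensed and plates read for luminescence after a 12 min room-temperature wait.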
RXFP1 antagonist: qHTS Assay for Antagonists of the Relaxin Receptor RXFP1. Relaxin receptor 1 (Homo sapiens), Q9HBX9. HEK293-RXFP1, relaxin-stimulated cAMP HTRF, 30 min; active compounds read low. activity change, negative = inhibition, % at 57.5 µM. 350,000 compounds, 0.59% hits;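 active = activity change of -60% or lower, but not beyond a set lower limit; inconclusive = change between -60% and -40%, or beyond the set limit; inactive = change above -40%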; also: % is scaled to controls: 0 for no effect and ±100 for the full control effect
TSHR antagonist: Antagonists of the Thyroid Stimulating Hormone Receptor: HTS campaign | Thyrotropin receptor (Homo sapiens), P16473 | TSHR-expressing cells, TSH-stimulated cAMP HTRF, 2 h; active compounds read low | activity change, negative = inhibition, % at 11.5 µM | 330,000 compounds, 0.2% hits | AID 504810, 2011;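 active = activity change below a set negative limit, meaning inhibition stronger than a set level, cut at about -70% in these data; inconclusive = activity change between two set negative limits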; also: % is scaled to controls: 0 for no effect and ±100 for the full control effect
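TSHR-expressing cells were treated with compounds, then stimulated with TSH at EC80 (4nM final) for 2 hours at 37 deg C. Cellular cAMP was measured by HTRF competition between lysate cAMP and cAMP-d2 for a cryptate-labelled anti-cAMP antibody.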
PTHR1 agonist: qHTS for PTHR1 Agonists: Primary Screen; 410,000 compounds, 0.075% hits; HEK293 GP2 PTHR1 cells, GloSensor cAMP luminescence, 1 h; AID 743266, 2014; Potency, µM (series often up to 115 µM), for inactives: at the highest dose activation, most hits filed as activators; also: potency is read from the fitted curve at half-maximal effect; nearly all actives have a fitted effect of over 55% in size
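HEK-293-derived GP2 cells expressing PTHR1 and a GloSensor cAMP reporter, 3,000/well, plated overnight, given luciferin plus IBMX (each 0.5 mM as added) for 1 h at 37 °C, then compound for 1 h at 37 °C. Luminescence was read after 15 min at room temperature.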
* = called active by the depositor; i = inactive; ? = inconclusive; . = not tested or not shown; [ ] = dose if it differs, or a comment. Unless noted, calls follow the shape of the dose curve; as a rule, active = well fitted curve in the direction sought with a large enough effect; inconclusive = small, poorly fitted or top-dose-only effect, or another doubt; inactive = no such curve, though single readings can be large; an effect the other way counts as inactive or inconclusive.

SMILES	NPSR antagonist	RXFP1 ag	GLP1R cytotox	RXFP1 antagonist	TSHR antagonist	PTHR1 agonist
CCN1CCN(c2cc3c(nn2)Oc2ccccc2N3C)CC1	-3%	1%	-21%	-13	-14	i
CSc1nnc(NC(=O)c2nc(S(=O)(=O)Cc3ccccc3)ncc2Cl)s1	.	0%	3%	-63*	-38	-21%
CCCn1c(SCC(=O)Nc2ccc(NC(=O)CC)cc2)nc2c1c(=O)n(C)c(=O)n2C	.	20µM*	12%	-1	31	?
COc1ccccc1NC(=S)NC1CCCCCCCCCCC1	?	2%	0.5µM*	4	-19	i
Nc1nc(N)c(N=Nc2ccccc2)c(=O)[nH]1	.	.	-35%	-3	.	i
Cc1ccnc(Nc2nc(-c3ccc(F)cc3)cs2)c1	.	0%	-3%	-66*	?	-55%
O=C(c1ccc(Br)cc1)N1CCN(c2ccccn2)CC1	.	.	1%	-3	.	i
N=c1c2c(n(Cc3ccc(Cl)cc3)c3c1CCC3)CCC2	11%[46.1 µM]	0%	-9%	-27	-5	-34%
CN(Cc1ccccc1)c1nc(-c2ccc([N+](=O)[O-])cc2)nc2ccccc12	?	-6%	8%	9	10	i
O=C(NNc1ccc([N+](=O)[O-])cc1[N+](=O)[O-])c1ccco1	.	-6%	10µM*	-8	-11	-17%
Cc1ccc(C(=O)Oc2ccc(Br)cc2C(=S)N2CCOCC2)cc1	.	-3%	-8%	-12	-9	-51%
CCc1sc(C(C2C(=O)CC(C)(C)CC2=O)C2C(=O)CC(C)(C)CC2=O)cc1[N+](=O)[O-]	?	-4%	-1%	-98*	-7	-34%
Cc1ccc(C)c(N(C(=O)c2snc(C(N)=O)c2N)C(C(=O)NCC2CCCO2)c2ccc(C)o2)c1 (stereo not drawn)	.	1%	2%	-87*	1	-3%
CCN(CC)S(=O)(=O)c1cccc(C(=O)Nc2nc3cc4c(cc3s2)OCCO4)c1	-19%[46.1 µM]	2%	-29%	-14	-78*	-30%[57.5 µM]
CCOC(=O)N1CCN(c2c(F)cc3[nH]c(=S)[nH]c3c2Br)CC1	-12%[46.1 µM]	5%	-25%	-65*	1	33%[57.5 µM]
O=C(O)CSc1ccc2ccccc2n1	21%[46.1 µM]	?	-5%	22	3	-3%[57.5 µM]
N#C/C(=C/c1ccc(N2CCOCC2)o1)c1ccc(Br)cc1	-29%[46.1 µM]	1%	14%	?	7	-17%[57.5 µM]
CC1CCCN(C(=O)Cc2cccc3ccccc23)C1 (stereo not drawn)	.	3%	5%	-16	28	i
CCOc1ccccc1NC(=O)CSc1ccc2nnc(-c3cccnc3)n2n1	-5%	?	2%	-2	-5	i
CNc1ccc(/C=C(\C#N)C(=O)Nc2ccccn2)cc1[N+](=O)[O-]	.	18µM*	-4%	19	64	-3%
Cc1c(CCOC(=O)c2cc([N+](=O)[O-])cc([N+](=O)[O-])c2)sc[n+]1CC(=O)c1ccccc1	10µM*	6%	-19%	5	-9	i
O=C(Nc1c(C(=O)Nc2ccc(F)cc2)oc2ccccc12)c1cc2ccccc2o1	.	0%	-12%	.	.	-12%
CCCCC1=CC2=C(c3ccco3)C(=O)C(C)(OC(=O)c3ccc(OC)cc3)C(=O)C2=CN1C1CCCCC1 (stereo not drawn)	10µM*	28%	-28%	.	-10	-1%
COc1ccc(NS(=O)(=O)c2cccc(C(=O)NNC(=O)NCCCl)c2)cc1	14%	1%	10%	4	7	i
CSc1nc(SCC(=O)O)c2sc3nc(-c4ccccc4)c4c(c3c2n1)CCC4	?	28µM*	7%	0	-14	-38%
SMILES	NPSR antagonist	RXFP1 ag	GLP1R cytotox	RXFP1 antagonist	TSHR antagonist	PTHR1 agonist
Cc1ccc(C)c(Cn2cc(CCC(=O)NC3CCCCC3)c3ccccc32)c1	.	4%	-5%	9	.	i
CCCCSc1nc2c([nH]1)c(=S)n(C)c(=O)n2C	.	.	?	-7	.	-10%
COc1cccc(-c2nnc(SC(C(=O)c3c[nH]c4ccccc34)c3ccccc3)n2C)c1 (stereo not drawn)	-40%	0%	-6%	-77*	-14	-18%
O=C(Cn1c(=O)n(-c2ccc(Cl)cc2)c(=O)c2oc3ccccc3c21)Nc1ccccc1	.	17%	-2%	10	.	i
O=C1NC(=Nc2ccc(O)cc2)S/C1=C/c1ccco1	-25%	-1%	?	-61*	-15	-2%
COc1ccc(C(=O)c2cn(Cc3cccc(C)c3)c3cc4c(cc3c2=O)OCCO4)cc1OC	.	1%	-1%	-81*	.	i
Cc1ccc(S(=O)(=O)NCCC(=O)NC(C)CCc2ccccc2)cc1 (stereo not drawn)	.	0%	-9%	-62*	9	-7%
CC(=O)Nc1ccc(N(C(=O)Cn2nnc3ccccc32)C(C(=O)NCc2ccccc2)c2ccc(C)cc2)cc1 (stereo not drawn)	.	-1%	4%	-12	.	-9%
COc1ccc(CNC(=O)COC(=O)c2cc(-c3ccc(Cl)s3)nc3ccccc23)cc1	10µM*	2%	103%	1	-9	i
CCOc1ccc(/C=C(\C#N)C(=O)c2c(C)[nH]c3ccccc23)cc1OC	-30%	2%	25%	-63*	2	-11%
C(=N\Nc1nc2ccccc2[nH]1)/c1ccccn1	10µM*	-1%	11µM*	10	-6	-95%
C/C(=N\NC(=S)NCc1ccccc1)c1ccc2ccccc2c1	-38%	1%	2.8µM*	-9	-1	-31%
O=C(NC(=S)N1CCN(c2c(Cl)cccc2[N+](=O)[O-])CC1)c1cccs1	-2%[46.1 µM]	0%	7.1µM*	.	-5	-28%
O=C1[C@@H]2[C@H]3CC[C@H](C3)[C@@H]2C(=O)N1CCCCN1CCN(c2ncccn2)CC1	.	.	.	-12	.	.
CC(=O)c1ccc(NC(=O)c2cnn(-c3cccc(F)c3)c2-n2cccc2)cc1	.	1%	-8%	-68*	.	-41%
CCCC(=O)N1c2nc(-c3ccco3)nn2C2(CCCCC2)[C@@H]2CCCC[C@@H]21	.	0%	1%	-66*	.	i
Cc1c(C)c2cccnc2c2ncccc12	.	1%	0.89µM*	-16	.	?
C=CCn1nc([N+](=O)[O-])nc1Sc1cccc2cccnc12	-41%	1%	2.8µM*	-22	-1	i
Cc1cccc(CS(=O)(=O)c2ncc(Cl)c(C(=O)NCc3ccc4c(c3)OCO4)n2)c1	.	0%	-8%	-87*	34	-38%

High-throughput results as filed in PubChem BioAssay.
